Reference: PubChem BioAssay
Active and inactive are the calls of the source.

Experiment: JC-1 mitochondrial signal, unstimulated MM1S myeloma – cell-based, JC-1 fluorescence, 24 h, 100 nL compound, profiling panel (AID 1170)
Details: MM1S mitochondrial potential, higher = more signal
Further: test concentration not given here.

| Compound | z-score |
| --- | --- |
| CN1C(=O)[C@@H]2[C@@H](CC(COc3ccccc3)=C3[C@@H](CCc4ccccc4)OB(O)C[C@@H]32)C1=O | -0.904 |
| CC(C)(C)OC(=O)CC[C@]1(C(=O)NCC(O)CO)N=C(c2ccc(OCCCO)cc2)O[C@H]1c1ccccc1N=[N+]=[N-] (some centres not stated) | -0.591 |
| COc1ccc([Si](C)(C)[C@H]2[C@H](CC(=O)N3CCC[C@H]3CO)O[C@@]3(C(=O)N(Cc4ccc(N5CCCCC5=O)cc4)c4ccccc43)[C@@H]2C)cc1 | -0.184 |
| C=CCOC(=O)[C@H]1[C@@H]2C(=O)O[C@@H](c3ccccc3)[C@@H](c3ccccc3)N2[C@@H](c2ccc(OCCOC(=O)[C@@H]3C[C@@H]4C(=O)N[C@@H](CCCC[N+](C)(C)C)C(=O)N4[C@@H]3c3ccc(O)cc3)cc2)[C@]12C(=O)Nc1ccc(I)cc12 | -0.879 |
| O=C(NCc1ccc(F)cc1)[C@H]1C[C@H]2C(=O)N3CCC[C@H]3C(=O)N2[C@H]1c1ccc(O)cc1 | -0.396 |

Experiment: resazurin metabolic signal in A549 cells – cell-based, resazurin fluorescence, 24 h, PK04 Diversity Set, profiling panel (AID 1171)
Details: A549 viability, higher = more signal, called active from +8 up or from −8 down

| Compound | z-score |
| --- | --- |
| COC(=O)[C@@]1(Cc2ccc(F)cc2)[C@H]2c3cc(C(=O)N(C)C)n(CCc4ccc(O)c(O)c4)c3C[C@H]2CN1C(=O)c1ccccc1 | -0.238 (inactive) |
| CCOC(=O)C1=CC[C@@H](c2ccc(OC)cc2)N(S(=O)(=O)c2ccc(C)cc2)[C@H]1c1ccc(C)cc1 | 0.302 (inactive) |
| [N-]=[N+]=NCc1ccccc1[C@@H]1OC(c2ccc(OCCCO)cc2)=N[C@]1(Cc1ccccc1N=[N+]=[N-])C(=O)O | 0.54 (inactive) |
| COC(=O)[C@@]1(Cc2ccccc2)[C@H]2c3cc(C(=O)N(C)C)n(CCSC(=N)N)c3C[C@H]2CN1C(=O)c1ccccc1 | -0.541 (inactive) |
| Cc1ccc(S[C@]2(C(=O)NC(C)C)CC(=O)N(C3CCCCC3)[C@@H]2c2ccc(CO)cc2I)cc1 | 0.81 (inactive) |
| COC(=O)C(CC#Cc1ccc2c(c1)[C@]1(C(=O)N2)[C@H](C(=O)N2CCc3cc(OC)c(OC)cc3C2)[C@H]2C(=O)O[C@H](c3ccccc3)[C@H](c3ccccc3)N2[C@@H]1c1ccccc1OCCO)C(=O)OC | -0.694 (inactive) |
| C=CC[C@@]12N=C(c3ccc(OCCCO)cc3)O[C@@H]1c1ccccc1N(CCC)C2=O | 0.0626 (inactive) |
| CCC(CC)C(O)C1C=CC2C(=O)N(c3ccccc3)C(=O)C2N1Nc1ccccc1F (configuration not stated) | 0.0513 (inactive) |
| C=C(COC)/C(=C/C[C@H](OC(C)=O)c1ccccc1OCCO)c1cc(C(=O)OC)ccc1OC | -0.0553 (inactive) |
| CN(C)CCCC[C@@H]1NC(=O)[C@@H]2C[C@H](C(=O)NCCCCCN)[C@H](c3cccc(OCCO)c3)N2C1=O | 1.08 (inactive) |
| COC(=O)C[C@H]1O[C@@]2(C[C@@H]1[Si](C)(C)C)C(=O)N(C)c1ccccc12 | 0.543 (inactive) |
| NC(=O)N1C(=O)C2C(C1=O)C1C=C(CCCO)C2C(C2CC2)N1Cc1sc2ccccc2c1Cl (configuration not stated) | 1.09 (inactive) |
| CCOC(=O)C1=CCC(c2cc3ccccc3[nH]2)N(CCN2CC(C(=O)OCC)=CCC2c2cc3ccccc3[nH]2)C1 (configuration not stated) | 0.161 (inactive) |
| COCC(=C=CC[C@H](O)c1ccccc1OCCO)C[C@H](O)COCc1ccccc1 | 0.857 (inactive) |
| COc1ccc([Si](C)(C)[C@@H]2[C@@H](CC(=O)N3CCC[C@H]3CO)O[C@]3(C(=O)N(Cc4ccc(N5CCOC5=O)cc4)c4ccccc43)[C@H]2C)cc1 | -1.77 (inactive) |
| C=C(CCCC)C(=O)CC[C@H](OC(=O)c1ccccc1-c1ccccc1C(=O)O)c1ccc(OCCO)cc1 | 0.52 (inactive) |
| COC(=O)[C@@]1(Cc2ccc(F)cc2)[C@H]2c3cc(C(=O)N4CCCC4)n(Cc4ccccn4)c3C[C@H]2CN1C(=O)c1ccccc1 | -1.75 (inactive) |
| O=C1NC(=O)C2C1C=CC(C(O)c1ccc([N+](=O)[O-])cc1)N2Nc1ccccn1 (configuration not stated) | -0.0648 (inactive) |
| CCCC#C[Si](O[C@H](CC)c1cn(Cc2ccccc2)nn1)(C(C)C)C(C)C | -0.406 (inactive) |
| COCCCNC(=O)[C@@]1(CCC(=O)OC(C)(C)C)COC(c2ccc(OCCCO)cc2)=N1 | 2.45 (inactive) |
| C=C(CCCC)/C(=C/C[C@H](OC(C)=O)c1cccc(OCCO)c1)c1cnc2ccccc2c1 | 0.395 (inactive) |
| CN(C)C(=O)[C@]1(Cc2ccccc2)N=C(c2ccc(OCCCO)cc2)O[C@@H]1c1ccccc1CN=[N+]=[N-] | 0.553 (inactive) |
